# Out of some 420,000 compounds screened, about 64,000 (15%) were called active. Another 27% or so got no clear call; they are omitted. Calls follow the shape of the dose curve; as a rule, active = well fitted inhibition curve with a large enough effect; inconclusive = small, poorly fitted or top-dose-only effect; inactive = flat fitted curve, though single readings scatter. Not all results are given here. Where a call stands in place of a potency, no number is given.
# Test: qHTS for Inhibitors of human tyrosyl-DNA phosphodiesterase 1 (TDP1): qHTS in cells in absence of CPT; also: nearly all actives have a fitted effect of over 55% in size
# Conditions: DT40 Tdp1-/- hTDP1 cells, no CPT, ATP luminescence, 48 h; activity change, negative = growth inhibition: at 46.2 µM (top of the series)
# In short: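 Stably hTDP1-transfected Tdp1-null chicken DT40 cells were treated with library compounds minus camptothecin and grown for at least 48 hr at 37 °C, after which cellular ATP was quantified by luminescence.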
# Potency is read from the fitted curve at half-maximal effect.
row,Structure (SMILES),Potency
1,CCOC(=O)C1=C(CC)Nc2ccccc2N=C1N,inactive
2,NS(=O)(=O)c1ccc(CCNC(=O)CCCCCn2c(=O)[nH]c3ccccc3c2=O)cc1,inactive
3,O=c1c2c3c(sc2n(CCN2CCCC2)c(=O)n1Cc1ccccc1)CCCCC3,11.6 µM (active)
4,Oc1ccc(CN2CCN(c3ncccn3)CC2)cc1,inactive
5,COc1ccc(N=C2C=CC(=O)O2)cc1,4.61 µM (active)
6,CC1=NNC(=O)C1CCC(=O)N/N=C\c1ccc(Cl)c(Cl)c1 (centres undefined),inactive
7,Cn1c(=S)sc2ccc3ccccc3c21,inactive
8,COC(=O)c1c(-c2ccsc2)oc2ccc(-c3cc(OC)c(OC)c(OC)c3)cc12,16.4 µM (active)
9,COc1ccc(F)cc1C(=O)C1CCCN(C(=O)CCc2ccccn2)C1 (centres undefined),18.4 µM (active)
10,Cc1cccc(-n2nc3c(c2NC(=O)c2cc4ccccc4o2)CS(=O)(=O)C3)c1,inactive
11,N/C(=N\S(=O)(=O)c1ccc(Cl)cc1)N1CCOCC1,inactive
12,C=C(C)COc1ccc(-c2n[nH]c(C)c2-c2ccccc2)c(O)c1,16.4 µM (active)
13,COc1ccc(C(=O)C2CCCN(C(=O)c3ccc(OC)o3)C2)c(C)c1 (centres undefined),16.4 µM (active)
14,COc1ccc(S(=O)(=O)NCC(c2ccc(N(C)C)cc2)N2CCc3ccccc32)cc1OC (centres undefined),inactive
15,CC(C)(CSc1nncn1/N=C/c1ccco1)NS(=O)(=O)c1ccc(Cl)cc1,inactive
16,Cc1nc(Nc2ccccc2C)c2cnn(C)c2n1,inactive
17,Cc1nc2ccn(Cc3cccs3)c(=O)c2cc1C(=O)NCc1ccc(Cl)cc1,16.4 µM (active)
18,CCOc1ccc(NC(=O)c2cc(C)nc3ccccc23)cc1,inactive
19,COc1ccc(OC)c(Cc2cnc3nc(N)nc(N)c3c2C)c1,0.164 µM (active)
20,Cn1c(=O)c2c(ncn2CC(=O)N/N=C/c2cn[nH]c2-c2ccc(F)cc2)n(C)c1=O,inactive
21,Cc1ccc(S(=O)(=O)n2nc(C)c(S(=O)(=O)N3CCCCCC3)c2C)cc1,inactive
22,CCN(CC(=O)NCc1cccs1)C(=O)c1cccc(S(=O)(=O)Nc2ccccc2OC)c1,inactive
23,COCCC(=O)N1CCC(Oc2ccc(C(=O)NCc3ccon3)cc2)CC1,inactive
24,COc1cc(C(O)c2nc(-c3cccc(C(=O)O)c3)cs2)ccc1F (centres undefined),inactive
25,Cn1cccc1C(=O)OCC(=O)NCCc1ccccc1,inactive
26,CC(C)(C)OC(=O)N(Cc1ccco1)S(=O)(=O)c1ccccc1Br,inactive

row,Structure (SMILES),Potency
1,CCc1cc(=O)oc2c(C)c(OCC(=O)N3CC[C@@]4(O)CCCC[C@H]4C3)ccc12,inactive
2,COCCNC(=O)CSc1nc(N)c(NC(=O)c2ccco2)c(=O)[nH]1,inactive
3,COc1cccc(C2Nc3cccc4cccc(c34)N2)c1,inactive
4,CCCCCCCCOC1OC(CO)C(O)C(O)C1NC(C)=O (centres undefined),inactive
5,O=C(c1ccc(Br)o1)N1CCN(CCOc2ccccc2)CC1,inactive
6,COc1cccc(C(=O)Nc2ccc(N3CCCC3)cc2)c1,8.2 µM (active)
7,CCc1nc2nc(C)c(NS(=O)(=O)c3ccc4c(c3)CCCC4)c(=O)n2[nH]1,inactive
8,CC(=O)Nc1ccc(/C=N/Nc2ccc(C(=O)c3c(C)cc4ccccn34)cc2[N+](=O)[O-])cc1,11.6 µM (active)
9,Cc1cccc(OCC(=O)NCC(=O)N/N=C/c2ccc(N(C)C)cc2)c1,inactive
10,CC(OC(=O)CN1C(=O)c2ccccc2C1=O)C(=O)c1ccccc1 (centres undefined),inactive
11,CC(C)[C@@H]1NC(=O)[C@H](Cc2ccccc2)NC(=O)[C@@H](CC(=O)O)NC(=O)CNC(=O)[C@H](CCCNC(=N)N)NC1=O,inactive
12,O=C(COC(=O)C12CC3CC(CC(O)(C3)C1)C2)NC12CC3CC(CC(C3)C1)C2,inactive
13,CN(C)c1ccc(NC(=O)c2ccncc2)c2ccccc12,inactive
14,COc1ccccc1NC(=O)COC(=O)COc1ccccc1F,inactive
15,COc1cccc(N2CC(NS(=O)(=O)c3ccc(Cl)cc3)CC2=O)c1 (centres undefined),inactive
16,CC(C)CC(=O)N1CCN(Cc2cccc(Cl)c2)CC1,inactive
17,COC(=O)c1ccc(CSc2nncn2C)cc1,inactive
18,COc1ccc(NC(=S)NCCN2CCC(C)CC2)cc1,inactive
19,CCC(=O)c1ccc(OCC(O)CN2CCN(c3cccc(C(F)(F)F)c3)CC2)cc1 (centres undefined),25.9 µM (active)
20,COc1ccc(CNC(=O)COC(=O)CCS(=O)(=O)c2ccc(C)cc2)cc1OC,inactive
21,OC[C@@H]1CN(Cc2ccc3c(c2)OCO3)C[C@H](n2cnc3c(NCc4ccco4)ncnc32)O1,inactive
22,CCOC(=O)N1CCN(Cc2nc(N)nc(Nc3ccc(C)cc3)n2)CC1,inactive
23,O=C(Cc1ccc(Cl)c(Cl)c1)Nc1ccc(SC(F)F)cc1,inactive
24,O=C(NCCCN1CCOCC1)c1ccccc1NS(=O)(=O)c1ccc(Br)cc1,inactive
25,O=C(COC(=O)c1ccccc1Br)Nc1nnc(-c2ccccc2)o1,inactive
26,Cc1ccc(C)c(N2CCN(C(=O)Cc3c(C(=O)O)c(C)cn3C)CC2)c1,inactive

row,Structure (SMILES),Potency
1,O=C(NCCCn1ccnc1)c1cc2c(s1)CCCC2,inactive
2,N=c1n(CCc2ccccc2)c2ccccc2n1Cc1ccccc1F,5.17 µM (active)
3,CC1(C(=O)Nc2cccc3c2CCCC3)CCN1C(=O)C1(c2ccccc2)CC1 (centres undefined),14.6 µM (active)
4,O=[N+]([O-])c1ccc(Sc2n[nH]c(-c3ccco3)n2)nc1,inactive
5,COc1cc(N=Cc2c(O)c3ccccc3oc2=O)c(OC)cc1Cl,inactive
6,O=C(Nc1ccncc1)c1cc(-c2ccccn2)nc2ccc(Br)cc12,inactive
7,O=C(Nc1ccc(CSc2ccccc2)cc1)c1ccc(CN2CCOCC2)cc1,inactive
8,COc1ccc2[nH]c3c(C)c4cc[n+](C)cc4c(C)c3c2c1,0.259 µM (active)
9,Cc1ccc2cccc(OCCCOc3ccccc3CO)c2n1,23.1 µM (active)
10,COc1ccc2c(c1)OC(O)(C(F)(F)C(F)F)CC2=O (centres undefined),23.1 µM (active)
11,CC(C)(C)c1ccc(C(=O)C[N+]2(C)CCCc3ccccc32)cc1 (centres undefined),1.58 µM (active)
12,CC(C)c1nc(CNC(=O)CC2C(=O)NCCN2Cc2cccc(F)c2F)cs1 (centres undefined),inactive
13,CCOc1ccc(NC(=O)CSc2ncnc3c2sc2ccccc23)cc1,inactive
14,Cc1cc2nc(-c3ccc(NC(=O)c4cc5ccccc5o4)cc3)oc2cc1C,inactive
15,O=C(COc1ccc(Br)cc1)OCC(=O)c1ccc[nH]1,inactive
16,Cc1ccc(C(=O)O)cc1-c1ccc(/C=C2\SC(=O)N(CC(=O)Nc3ccc4c(c3)OCO4)C2=O)o1,inactive
17,Cc1cc(C(=O)NC2CCCc3c2cnn3-c2cccc(C)c2C)c(C)o1 (centres undefined),8.2 µM (active)
18,COc1ccc(CCNC(=O)COC(=O)Cc2ccccc2F)cc1,inactive
19,CC(C)(C)S(=O)(=O)N1Cc2cc(CO)cc(CCO)c2[C@H]1CCO,inactive
20,C=CCc1cc(C)ccc1OCCCn1ccnc1,inactive
21,O=C(O)c1ccc2c3c(cccc13)C(=O)N(OS(=O)(=O)c1ccccc1)C2=O,inactive
22,COc1ccccc1N1CCN(S(=O)(=O)c2ccc(Cl)cc2)CC1,inactive
23,CCn1c(=O)cc(OCC(=O)NCCCN2CCN(c3cccc(Cl)c3)CC2)c2ccccc21,20.6 µM (active)
24,Cc1ccc(C)c(Cn2c(CCCNC(=O)C3CCCCC3)nc3ccccc32)c1,16.4 µM (active)
25,CC(C)c1ccc(NC(=O)c2cc(S(=O)(=O)N3CCc4ccccc4C3)ccc2F)cc1,inactive
26,O=C(Cc1ccc([N+](=O)[O-])cc1)NCCc1ccc2c(c1)OCO2,inactive

row,Structure (SMILES),Potency
1,C/C(=N/NC(=O)CCc1ccccc1)c1ccco1,inactive
2,COc1ccc(-c2csc(Cc3nc(O)cs3)n2)cc1,14.6 µM (active)
3,CC(=O)N[C@@H](C)C(=O)N1CCC(n2nccc2NC(=O)CCCc2ccccc2)CC1,inactive
4,CC(=O)Nc1ccc(S(=O)(=O)N(C)c2ccc(OCC(=O)OCC(=O)N3CCCCC3)cc2)cc1,inactive
5,CCN(CC)C(=O)C1=C(C)N(Cc2ccc(OC)cc2)C(=O)C(CC(=O)NCc2ccco2)C1 (centres undefined),inactive
6,COC(=O)/C(NC(C)=O)=C(\C)c1ccc(Cl)cc1,inactive
7,Cc1cccc(N2CCN(C(=O)CCn3c(=O)c4cccn4c4cccnc43)CC2C)c1 (centres undefined),3.66 µM (active)
8,Cc1cccc(NC(=O)C2CCCN(C(=O)NCc3ccccc3)C2)c1C (centres undefined),inactive
9,CCC(C)(C(=O)NC1CCCCC1)N(C)C(=O)c1ccc2c(c1)OCO2 (centres undefined),inactive
10,CCc1nnc(NC(=O)CSc2nnc(COc3ccc(C#N)cc3)n2-c2ccccc2)s1,inactive
11,COc1cccc(C(=O)NNS(=O)(=O)c2ccc(F)cc2)c1,inactive
12,CCn1c(-c2ccncc2)n[nH]c1=S,inactive
13,Cc1c(C)n2c(SCC(=O)N3CCCC3)nnc2[nH]c1=O,inactive
14,COc1ccc(NC(=O)CN(C)C(=O)c2ccc(NC3CC3)c([N+](=O)[O-])c2)cc1,inactive
15,Cc1ccc(CN2CCN(c3ccccc3Cl)CC2)o1,inactive
16,COc1ccc(Cc2nnc(NC(=O)c3ccc(OC)cc3OC)s2)cc1,inactive
17,Cc1cc(C)c2c(=O)[nH]c(SCC(=O)Nc3ccc(Br)cc3)nc2n1,inactive
18,Cc1noc(C)c1NC(=O)Nc1cccc2c1O[C@H](CN(C)S(=O)(=O)c1c(C)noc1C)[C@@H](C)CN([C@H](C)CO)C2=O,inactive
19,Nc1nc(SCC(=O)Nc2ccc(Cl)c([N+](=O)[O-])c2)n[nH]1,inactive
20,Brc1cnc(N2CCCC2)nc1N1CCCCC1,inactive
21,O=C(COC(=O)c1ccncc1)Nc1ccc2c(c1)OCO2,inactive
22,S=C(NCc1ccco1)Nc1ccc2c(c1)OCCO2,inactive
23,CC(=O)Nc1ccc(NC(=S)NC(=O)c2ccc([N+](=O)[O-])c(C)c2)cc1,inactive
24,CC(Oc1ccc(F)cc1)C(=O)N1CCN(c2ncccn2)CC1 (centres undefined),inactive
25,CCCCc1ccc(S(N)(=O)=O)cc1,inactive
26,O=C(NCc1ccccc1Cl)c1csc2c1CCCCC2,inactive

# Reference: PubChem BioAssay AID686978 (National Center for Advancing Translational Sciences (NCATS), 2013)
